This passage reports cross-linked residues results from paper PMC13423814.

Sequence of EIF4A3, P38919 (P38919 whole entry): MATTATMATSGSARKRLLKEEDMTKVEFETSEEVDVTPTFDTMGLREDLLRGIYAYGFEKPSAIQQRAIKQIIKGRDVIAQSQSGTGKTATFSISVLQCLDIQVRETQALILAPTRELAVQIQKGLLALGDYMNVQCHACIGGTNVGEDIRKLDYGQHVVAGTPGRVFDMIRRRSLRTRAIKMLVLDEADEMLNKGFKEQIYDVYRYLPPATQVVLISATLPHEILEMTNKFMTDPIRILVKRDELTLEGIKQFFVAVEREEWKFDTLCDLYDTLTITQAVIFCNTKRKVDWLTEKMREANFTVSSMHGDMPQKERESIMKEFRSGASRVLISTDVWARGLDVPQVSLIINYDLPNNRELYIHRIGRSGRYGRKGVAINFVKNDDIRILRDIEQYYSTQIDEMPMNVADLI
Sequence of DDX39B, Q13838 (Q13838 whole entry): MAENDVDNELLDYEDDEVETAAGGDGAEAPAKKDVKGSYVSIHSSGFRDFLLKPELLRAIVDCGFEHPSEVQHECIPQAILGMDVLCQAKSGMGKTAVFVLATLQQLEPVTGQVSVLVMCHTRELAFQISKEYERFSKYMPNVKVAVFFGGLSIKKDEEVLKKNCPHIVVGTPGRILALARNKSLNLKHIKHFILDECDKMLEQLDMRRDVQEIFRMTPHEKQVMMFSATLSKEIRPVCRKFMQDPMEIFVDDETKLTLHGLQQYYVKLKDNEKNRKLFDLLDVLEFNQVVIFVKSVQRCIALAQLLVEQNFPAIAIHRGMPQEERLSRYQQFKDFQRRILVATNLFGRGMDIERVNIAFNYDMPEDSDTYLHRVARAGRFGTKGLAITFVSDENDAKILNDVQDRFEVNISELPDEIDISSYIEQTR
Sequence of DDX39A, O00148 (O00148 whole entry): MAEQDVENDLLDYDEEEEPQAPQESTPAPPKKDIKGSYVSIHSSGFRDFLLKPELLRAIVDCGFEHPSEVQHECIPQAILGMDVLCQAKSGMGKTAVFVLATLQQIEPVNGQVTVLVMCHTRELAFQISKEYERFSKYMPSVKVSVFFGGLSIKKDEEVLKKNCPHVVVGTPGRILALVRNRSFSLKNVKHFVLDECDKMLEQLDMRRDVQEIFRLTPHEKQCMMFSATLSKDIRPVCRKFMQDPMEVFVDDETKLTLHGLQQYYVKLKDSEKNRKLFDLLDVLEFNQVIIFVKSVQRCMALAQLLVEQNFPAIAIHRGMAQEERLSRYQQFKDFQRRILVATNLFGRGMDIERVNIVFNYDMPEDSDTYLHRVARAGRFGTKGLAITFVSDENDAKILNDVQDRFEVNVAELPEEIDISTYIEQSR

The target in the assay is CHTOP (UniProt Q9Y3Y2). Particulars: DSSO, in cells.
Sequence of CHTOP (Q9Y3Y2 whole entry): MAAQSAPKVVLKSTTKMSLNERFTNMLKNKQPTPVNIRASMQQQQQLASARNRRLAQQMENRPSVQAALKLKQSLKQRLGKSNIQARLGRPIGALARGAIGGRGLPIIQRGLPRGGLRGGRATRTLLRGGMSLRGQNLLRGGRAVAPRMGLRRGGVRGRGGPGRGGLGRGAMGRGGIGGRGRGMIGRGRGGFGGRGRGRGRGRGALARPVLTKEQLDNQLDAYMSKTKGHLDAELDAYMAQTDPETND
As to EIF4A3, P38919, the cross-linked residues result is “K152 - K81”.
Turning to DDX39A, O00148, the cross-linked residues entry was “K187 - S225”.
On to DDX39B, Q13838, for which the cross-linked residues entry is recorded as “K188 - K226”.
